Where “and” joins values, the source holds several entries; their conditions need not be identical. Identical values can stand only once. This is part of a sample that, as a whole, favours compounds with a hit. Of some 83,000 tested, about 20% had one in any assay.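 A percent growth of 40 corresponds to 60% growth inhibition; 0 means no net growth; -100 means all cells died. Active threshold: below 10.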 Calls of active or inactive are those of the source.
Test system: MDA-MB-468 breast
Experiment: NCI-60 one-dose screen, 48 h (100 = growth as untreated, 0 = no growth, -100 = all killed)
Conditions: 10 µM unless noted

SMILES | growth
Cn1cc(-c2nc(-c3c[nH]c4ccccc34)cs2)c2cccnc21 | -12.5% (active)
Nc1ccc2c(c1)Cc1cc(N)c(Br)cc1-2 | 81.9% (inactive)
Cc1cc(Cl)ccc1NC(=O)/C(Cl)=C1/Sc2ccccc2NC1=O | 95.1% (inactive)
C/C(=N\O)C1(O)CCCCC1 | -9.98% (active)
COc1cc(NCCCN=C(N)NC(N)=NC(C)C)c2ncccc2c1 | -34.2% (active)
O=C(Nc1cccc([N+](=O)[O-])c1)c1cccc(C(=O)Nc2cccc([N+](=O)[O-])c2)c1 | 67.1% (inactive)
CCOC(=O)C1=C(C)Nc2nc3ccccc3n2C1c1cccc(Br)c1 (centres undefined) | 54.2% (inactive)
O=c1oc2ccccc2cc1-c1cc(-c2ccc(-c3cc(-c4cc5ccccc5oc4=O)nc(-c4cc5ccccc5oc4=O)c3)cc2)cc(-c2cc3ccccc3oc2=O)n1 | 84.3% (inactive)
N#Cc1ccc(N2Cc3cc(Cl)ccc3OC3=C2C(=O)N(Cc2ccccc2)C3=O)cc1 | -64.2% (active)
Nc1c(C(=O)Nc2ccncc2)sc2nc3c(cc12)CCCCCC3 | 87.8% (inactive)
COc1cc(-c2nc(SCCC(C)C)nc(Nc3ccccc3)c2C#N)cc(OC)c1OC | 112% (inactive)
Cc1ccc(S(=O)(=O)c2nc(-c3ccccc3)oc2S(C)(=O)=O)cc1 | -59.3% (active)
Clc1ccc(/C=N\N=c2\scc(-c3ccc(Cl)cc3)n2/N=C/c2ccc(Cl)cc2)cc1 | 115% (inactive)
O=C1NC(=S)NC(=O)C1=Cc1cn(Cc2cn(Cc3cccc4ccccc34)nn2)c2ccccc12 | 94.9% (inactive)
C#Cc1cccc(NC(=O)Nc2ccc(NC(=O)CCl)cc2)c1 | -53.7% [8.25 µM] (active)
CCN(CC)CCC(CNc1c2ccc([N+](=O)[O-])cc2nc2cc(OC)c(OC)cc12)c1ccccc1 (centres undefined) | -58% (active) and -86.9% (active)
O=C1Nc2ccccc2/C1=C/c1cccn1C(=O)c1ccc(Cl)s1 | -16.5% (active)
[O-]/[N+](=C\c1ccc(-n2cc(Cc3ccccc3Cc3cn(-c4ccc(/C=[N+](/[O-])c5ccccc5)cc4)nn3)nn2)cc1)c1ccccc1 | 96.6% (inactive)
c1ccc(CN=C(NCc2ccccc2)NCc2ccccc2)cc1 | -14.8% (active)
O=C(Nc1ccc(Cl)cc1)Oc1c(Cl)c(Cl)c(Cl)c(Cl)c1Cl | 106% (inactive)
Cc1ccc(Cc2cnc(NC(=O)/C=C/c3ccc(C)o3)s2)cc1 | -0.221% (active)
C#CC(=O)Nc1cccc(Nc2nc3c(c(NCc4ccccc4)n2)CCCC3)c1 | -54.7% (active)
O=C1/C(=C/c2ccccc2)CN(C(=O)C(Cl)Cl)C/C1=C\c1ccccc1 | -32.8% (active)
CN(Cc1ccccc1)c1nc(Cl)c(C2CC(c3ccc(F)cc3)=NN2C=O)s1 (centres undefined) | 77.5% (inactive)
